Results filed as inconclusive are left out. Entries that show only a call come without a potency. Active and inactive are the calls of the source. Calls follow the shape of the full dose curve.
Experiment: A High-Content qHTS Against Drug Library for the Identification of Small Molecules that Inhibit DYT1 Early Onset Primary Dystonia-Associated Cell Pathology (AID 1645839)
Conditions: HEK293 Flp-In EGFP-delE TorsinA, punctate imaging, 48 h; series mostly up to 46.1 µM
Summary of the method: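 In this high-content image screen, delE TorsinA mislocalization in inducible Flp-In 293 cells is scored as %pathology, with cell count serving as the counterscreen. Compound exposure lasts 48 h under tetracycline induction in reduced-serum medium.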
With CCCC(=O)OCOC(=O)C1=C(C)NC(C)=C(C(=O)OC)C1c1cccc(Cl)c1Cl (centres undefined) the Potency was “inactive”. For O=C(OCC(O)CO)c1ccccc1Nc1ccnc2c(C(F)(F)F)cccc12 (centres undefined), the Potency was “inactive”. For O=C(CCCCCCCCC#CI)Oc1ccccc1, the Potency was “inactive”. For CC(=O)[C@@]1(O)CC[C@H]2[C@@H]3C[C@H](C)C4=CC(=O)CC[C@]4(C)[C@H]3CC[C@@]21C, the Potency was “inactive”. In the case of O=C(c1cc(O)c(O)c(O)c1)c1ccc(O)c(O)c1O, the Potency is reported as “inactive”. For CC1CN(c2cc3c(cc2F)c(=O)c(C(=O)O)cn3-c2ccc(F)cc2F)CCN1 (centres undefined), the % pathology change, negative = correction was -2.29% [at 4.63 µM] (inactive). In the case of O=C1NCCN1CCN1CCC(c2cn(-c3ccc(F)cc3)c3ccc(Cl)cc23)CC1, the Potency is reported as 11.2 µM (active). With CCCC(=O)O[C@]1(C(=O)COC(=O)CC)CC[C@H]2[C@@H]3CCC4=CC(=O)CC[C@]4(C)[C@H]3[C@@H](O)C[C@@]21C the Potency was “inactive”. With O=c1[nH]sc2cc(Cl)ccc12 the Potency was “inactive”. For Cc1cc2nc3ccc(=[N+](C)C)cc-3sc2cc1N, the Potency was 7.08 µM (active). For CC(C)(C)c1ccc(O)c(O)c1, the Potency was 31.6 µM (active). With CCCCCCCCCCCCCC[N+](C)(C)C the Potency was 10 µM (active). With Cc1onc(-c2c(Cl)cccc2Cl)c1C(=O)Cl the Potency was “inactive”. With CC(C)(c1ccc(O)cc1)c1ccc(O)cc1 the Potency was 31.6 µM (active). In the case of N#C/C(=C1/SC[C@@H](c2ccc(Cl)cc2Cl)S1)n1ccnc1, the Potency is reported as “inactive”. With COC(=O)c1cc(S(N)(=O)=O)ccc1OC the Potency was “inactive”. In the case of CC(=O)Nc1c(I)c(NC(C)=O)c(I)c(C(=O)O)c1I, the Potency is reported as “inactive”. In the case of C[C@H]1C[C@@H]2[C@H]([C@@H](O)C[C@@]3(C)[C@H]2CC[C@]3(O)C(=O)CO)[C@@]2(C)C=CC(=O)C=C12, the Potency is reported as “inactive”. With OCc1cccnc1 the Potency was “inactive”. In the case of OCCCc1ccccc1, the Potency is reported as “inactive”. In the case of O=C(O)CCCC[P+](c1ccccc1)(c1ccccc1)c1ccccc1, the Potency is reported as “inactive”. In the case of CC(=O)Oc1ccc(C2(c3ccc(OC(C)=O)cc3)Oc3ccccc3NC2=O)cc1, the Potency is reported as 12.6 µM (active). For Nc1ccc(O)cc1, the Potency was “inactive”. With O=C(Oc1ccccc1)c1ccccc1O the Potency was “inactive”.

Reference: PubChem BioAssay (NCATS)
Potency is read from the fitted curve at half-maximal effect.
